Measurements from the supplement of paper PMC9492666.
Structures can show the parent of a compound that is named as a salt.

Tests used:
HCC1937 = assay: relative cell viability, compound + RSL3, vs DMSO (fraction of DMSO control); higher = less growth inhibition; settings: 72 h
MDA-MB-231 = assay: as above; settings: 72 h
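Note: breast cancer cell viability read out with the CCK-8 kit after co-treatment of each compound with the ferroptosis inducer RSL3.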

| SMILES | relative cell viability (HCC1937) | relative cell viability (MDA-MB-231) |
| --- | --- | --- |
| NC(CO)C(=O)O (racemic) [DL-Serine] + COC(=O)c1ccc([C@H]2c3[nH]c4ccccc4c3C[C@H](C(=O)OC)N2C(=O)CCl)cc1 [RSL3] | 0.399 | 0.594 |
| Cc1ccc(C)c(OCCCC(C)(C)C(=O)O)c1 [Gemfibrozil] + COC(=O)c1ccc([C@H]2c3[nH]c4ccccc4c3C[C@H](C(=O)OC)N2C(=O)CCl)cc1 [RSL3] | 0.631 | 0.523 |
| CCc1ccc(N(CC(C)C)S(=O)(=O)c2ccc(OCC3CCOCC3)c(CO)c2)cc1 + COC(=O)c1ccc([C@H]2c3[nH]c4ccccc4c3C[C@H](C(=O)OC)N2C(=O)CCl)cc1 [RSL3] | 0.53 | 0.581 |
| CC(C)(Oc1ccc(C(=O)c2ccc(Cl)cc2)cc1)C(=O)O [Choline Fenofibrate] + COC(=O)c1ccc([C@H]2c3[nH]c4ccccc4c3C[C@H](C(=O)OC)N2C(=O)CCl)cc1 [RSL3] | 0.469 | 0.692 |
| Cc1ccc(/C=C2\SC(=S)N(CCCCCC(=O)Nc3ccc(C(=O)O)c(O)c3)C2=O)cc1 + COC(=O)c1ccc([C@H]2c3[nH]c4ccccc4c3C[C@H](C(=O)OC)N2C(=O)CCl)cc1 [RSL3] | 0.632 | 0.577 |
| CCOP(=O)(OCC)C(=Cc1cc(C(C)(C)C)c(O)c(C(C)(C)C)c1)P(=O)(OCC)OCC + COC(=O)c1ccc([C@H]2c3[nH]c4ccccc4c3C[C@H](C(=O)OC)N2C(=O)CCl)cc1 [RSL3] | 0.274 | 0.448 |
| C[C@H](CCC(=O)O)[C@H]1CC[C@H]2[C@@H]3CC[C@@H]4C[C@H](O)CC[C@]4(C)[C@H]3CC[C@]12C [Lithocholic acid] + COC(=O)c1ccc([C@H]2c3[nH]c4ccccc4c3C[C@H](C(=O)OC)N2C(=O)CCl)cc1 [RSL3] | 0.844 | 0.649 |
| O=C(Nc1cnccc1Cl)N1CCN(Cc2ccc3c(c2)OC(F)(F)O3)CC1 + COC(=O)c1ccc([C@H]2c3[nH]c4ccccc4c3C[C@H](C(=O)OC)N2C(=O)CCl)cc1 [RSL3] | 0.338 | 0.568 |
| CN(CCOc1ccc(CC2SC(=O)NC2=O)cc1)c1ccccn1 (centres undefined) [Rosiglitazone HCl] + COC(=O)c1ccc([C@H]2c3[nH]c4ccccc4c3C[C@H](C(=O)OC)N2C(=O)CCl)cc1 [RSL3] | 0.486 | 0.714 |
| CN1CCN(C(=O)C2C(C(=O)O)[C@H]3CC[C@@H]2O3)CC1 (some centres undefined) + COC(=O)c1ccc([C@H]2c3[nH]c4ccccc4c3C[C@H](C(=O)OC)N2C(=O)CCl)cc1 [RSL3] | 0.313 | 0.367 |
| Oc1ccc(/C=C/c2cc(O)cc(O)c2)cc1 [Resveratrol] + COC(=O)c1ccc([C@H]2c3[nH]c4ccccc4c3C[C@H](C(=O)OC)N2C(=O)CCl)cc1 [RSL3] | 0.63 | 0.508 |
| O=C(CCCCc1ccc2c(c1)OCO2)N1CCCCC1 + COC(=O)c1ccc([C@H]2c3[nH]c4ccccc4c3C[C@H](C(=O)OC)N2C(=O)CCl)cc1 [RSL3] | 0.262 | 0.562 |
| O=C1c2cc(CO)cc(O)c2C(=O)c2c(O[C@@H]3O[C@H](CO)[C@@H](O)[C@H](O)[C@H]3O)cccc21 [Aloe-emodin-8-O-beta-D-glucopyranoside] + COC(=O)c1ccc([C@H]2c3[nH]c4ccccc4c3C[C@H](C(=O)OC)N2C(=O)CCl)cc1 [RSL3] | 0.368 | 0.544 |
| NC(=O)c1cnccn1 [Pyrazinamide] + COC(=O)c1ccc([C@H]2c3[nH]c4ccccc4c3C[C@H](C(=O)OC)N2C(=O)CCl)cc1 [RSL3] | 0.607 | 0.558 |
| CCc1ccc(CCOc2ccc(CC3SC(=O)NC3=O)cc2)nc1 (centres undefined) [Pioglitazone] + COC(=O)c1ccc([C@H]2c3[nH]c4ccccc4c3C[C@H](C(=O)OC)N2C(=O)CCl)cc1 [RSL3] | 0.919 | 0.629 |
| N#Cc1c(O)c2c(-c3ccc(-c4ccccc4O)cc3)csc2[nH]c1=O + COC(=O)c1ccc([C@H]2c3[nH]c4ccccc4c3C[C@H](C(=O)OC)N2C(=O)CCl)cc1 [RSL3] | 0.412 | 0.423 |
| O=C(/C=C/c1ccc(/C=C/C(=O)Nc2ccc(C3=NCCN3)cc2)cc1)Nc1ccc(C2=NCCN2)cc1 + COC(=O)c1ccc([C@H]2c3[nH]c4ccccc4c3C[C@H](C(=O)OC)N2C(=O)CCl)cc1 [RSL3] | 0.296 | 0.378 |
| O=C(c1ccc(-c2nc3ccc(F)cc3o2)cc1)N1CCN(C(=O)C2(O)CC2)CC1 + COC(=O)c1ccc([C@H]2c3[nH]c4ccccc4c3C[C@H](C(=O)OC)N2C(=O)CCl)cc1 [RSL3] | 0.398 | 0.683 |
| N#Cc1ccc(Oc2cccc(NC(=O)Nc3ccc(Cl)c(C(F)(F)F)c3)c2)cc1 + COC(=O)c1ccc([C@H]2c3[nH]c4ccccc4c3C[C@H](C(=O)OC)N2C(=O)CCl)cc1 [RSL3] | 0.0959 | 0.216 |

| SMILES | relative cell viability (HCC1937) | relative cell viability (MDA-MB-231) |
| --- | --- | --- |
| O=C(O)c1ccnc(N2CC(O)(c3ccc(OCc4c(-c5c(Cl)cccc5Cl)noc4C4CC4)cc3Cl)C2)c1 [Cilofexor] + COC(=O)c1ccc([C@H]2c3[nH]c4ccccc4c3C[C@H](C(=O)OC)N2C(=O)CCl)cc1 [RSL3] | 0.368 | 0.568 |
| Cc1ccc(Oc2nc3cc(-c4ccc(-c5ccccc5)cc4)c(Cl)cc3[nH]2)cc1C(=O)O + COC(=O)c1ccc([C@H]2c3[nH]c4ccccc4c3C[C@H](C(=O)OC)N2C(=O)CCl)cc1 [RSL3] | 0.538 | 0.6 |
| CCOc1cc(CC(=O)N[C@@H](CC(C)C)c2ccccc2N2CCCCC2)ccc1C(=O)O [Repaglinide] + COC(=O)c1ccc([C@H]2c3[nH]c4ccccc4c3C[C@H](C(=O)OC)N2C(=O)CCl)cc1 [RSL3] | 0.598 | 0.656 |
| C=C(C)[C@@H]1CCC2=CC(=O)C[C@@H](C)[C@]2(C)C1 [Nootkatone] + COC(=O)c1ccc([C@H]2c3[nH]c4ccccc4c3C[C@H](C(=O)OC)N2C(=O)CCl)cc1 [RSL3] | 0.509 | 0.613 |
| COc1cc(N2CCN(C)CC2)ccc1Nc1ncc2c(n1)N(C)c1ccccc1C(=O)N2 + COC(=O)c1ccc([C@H]2c3[nH]c4ccccc4c3C[C@H](C(=O)OC)N2C(=O)CCl)cc1 [RSL3] | 0.213 | 0.375 |
| C[C@H](CCCC(C)(C)O)[C@H]1CC[C@H]2[C@@H]3CC=C4C[C@@H](O)CC[C@]4(C)[C@H]3CC[C@]12C [25-Hydroxycholesterol] + COC(=O)c1ccc([C@H]2c3[nH]c4ccccc4c3C[C@H](C(=O)OC)N2C(=O)CCl)cc1 [RSL3] | 0.572 | 0.649 |
| Cc1cc([N+](=O)[O-])ccc1NS(=O)(=O)c1cc(Cl)ccc1Cl + COC(=O)c1ccc([C@H]2c3[nH]c4ccccc4c3C[C@H](C(=O)OC)N2C(=O)CCl)cc1 [RSL3] | 0.264 | 0.515 |
| c1cc(-c2cnn3cc(-c4ccc(OCCN5CCCCC5)cc4)cnc23)ccn1 [Dorsomorphin] + COC(=O)c1ccc([C@H]2c3[nH]c4ccccc4c3C[C@H](C(=O)OC)N2C(=O)CCl)cc1 [RSL3] | 0.123 | 0.31 |
| c1cc(-c2cnn3cc(-c4ccc(OCCN5CCCCC5)cc4)cnc23)ccn1 [Dorsomorphin dihydrochloride] + COC(=O)c1ccc([C@H]2c3[nH]c4ccccc4c3C[C@H](C(=O)OC)N2C(=O)CCl)cc1 [RSL3] | 0.111 | 0.286 |
| O=C(O)c1c[nH]c2cc(Cl)c(-c3ccc(C4(O)CCC4)cc3)cc12 + COC(=O)c1ccc([C@H]2c3[nH]c4ccccc4c3C[C@H](C(=O)OC)N2C(=O)CCl)cc1 [RSL3] | 0.572 | 0.572 |
| CC(=O)N1CCN(c2ccc(OCC3COC(Cn4ccnc4)(c4ccc(Cl)cc4Cl)O3)cc2)CC1 (centres undefined) [Ketoconazole] + COC(=O)c1ccc([C@H]2c3[nH]c4ccccc4c3C[C@H](C(=O)OC)N2C(=O)CCl)cc1 [RSL3] | 0.63 | 0.488 |
| O=C(O)CCCc1cc2cc(Cl)ccc2n1S(=O)(=O)c1ccc2ncsc2c1 [Lanifibranor] + COC(=O)c1ccc([C@H]2c3[nH]c4ccccc4c3C[C@H](C(=O)OC)N2C(=O)CCl)cc1 [RSL3] | 0.464 | 0.786 |
| COc1cc(F)c(C(C)C)cc1-c1ccc(C(F)(F)F)cc1CN1C(=O)O[C@H](c2cc(C(F)(F)F)cc(C(F)(F)F)c2)[C@@H]1C [Anacetrapib] + COC(=O)c1ccc([C@H]2c3[nH]c4ccccc4c3C[C@H](C(=O)OC)N2C(=O)CCl)cc1 [RSL3] | 0.622 | 0.497 |
| CCCc1c(OCCCOc2ccc(OCC(=O)O)cc2)ccc(C(C)=O)c1O + COC(=O)c1ccc([C@H]2c3[nH]c4ccccc4c3C[C@H](C(=O)OC)N2C(=O)CCl)cc1 [RSL3] | 0.556 | 0.757 |
| Cc1nc(Nc2cnn(C3CCNCC3)c2)nc2c1N(C)C(=O)c1cc3ccccc3cc1N2C + COC(=O)c1ccc([C@H]2c3[nH]c4ccccc4c3C[C@H](C(=O)OC)N2C(=O)CCl)cc1 [RSL3] | 0.31 | 0.287 |
| O=C(O)c1cccnc1Nc1cccc(C(F)(F)F)c1 [Niflumic acid] + COC(=O)c1ccc([C@H]2c3[nH]c4ccccc4c3C[C@H](C(=O)OC)N2C(=O)CCl)cc1 [RSL3] | 0.734 | 0.53 |
| COc1cc([C@@H]2Oc3c(O)cc([C@H]4Oc5cc(O)cc(O)c5C(=O)[C@@H]4O)cc3[C@H]2CO)ccc1O [Silychristin] + COC(=O)c1ccc([C@H]2c3[nH]c4ccccc4c3C[C@H](C(=O)OC)N2C(=O)CCl)cc1 [RSL3] | 0.567 | 0.66 |
| COc1ccc(-n2c(SCCCN3C(=O)c4cccc5cccc(c45)C3=O)nnc2-c2ccncc2)cc1 + COC(=O)c1ccc([C@H]2c3[nH]c4ccccc4c3C[C@H](C(=O)OC)N2C(=O)CCl)cc1 [RSL3] | 0.324 | 0.56 |
